# Records with an inconclusive call do not appear. Active and inactive are the calls of the source. Unless noted, calls come from the whole dose curve; as a rule, active = well fitted cell-killing curve with a large enough effect in the repeat runs (not every such curve was filed as active); inconclusive = weak or mixed curves, or effect the other way; inactive = no such curve, though single readings can be large or run the other way.
# Test system: not listed separately
# Assay: qHTS assay to identify small molecule agonists of the farnesoid-X-receptor (FXR) signaling pathway - cell viability counter screen (AID 743218; active = well fitted cell-killing curve with a large enough effect in the repeat runs; note: nearly all actives have a fitted effect of over 45% in size)
# Conditions: FXR-bla HEK293T viability, CellTiter-Glo luminescence, 16 h; series mostly up to 62.6 µM
# Outline: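 Viability counter screen in the same wells: CellTiter-Glo luminescence, 30 min room-temperature incubation, measured after the beta-lactamase read. Cells were GeneBLAzer FXR-UAS-bla HEK 293T, compound-treated 16 h at 37C.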
row,SMILES,outcome
1,O=c1n(Cl)c(=O)n(Cl)c(=O)n1Cl,inactive
2,Oc1ccccc1Cl,inactive
3,O=C1CCCN1,inactive
4,Clc1ccc(Cl)cc1,inactive
5,O=c1[nH]c(=O)[nH]c(=O)[nH]1,inactive
6,CNC(=O)Oc1ccccc1OC(C)C,inactive
7,CC(=O)C=C(C)C,inactive
8,CCOC(=O)c1ccccc1C(=O)OCC,inactive
9,C1CC2OC2CC1C1CO1 (stereo not drawn),inactive
10,COC(=O)NC(=S)Nc1ccccc1NC(=S)NC(=O)OC,inactive
11,COC(=O)c1ccccc1N,inactive
12,Cc1ccc(N)cc1N,inactive
13,[O-][Cl+2]([O-])O,inactive
14,O=[N+]([O-])c1ccccc1,inactive
15,O=NN1CCCCCCC1,inactive
16,CN(C)CCO,inactive
17,CCC[CH2][Sn]([Cl])([Cl])[Cl],inactive

row,SMILES,outcome
1,C#CCN(C)[C@H](C)Cc1ccccc1,inactive
2,CC(C)NC(=O)N1CC(=O)N(c2cc(Cl)cc(Cl)c2)C1=O,inactive
3,c1ccc(-c2ccccc2)cc1,inactive
4,Cc1cc(Cl)ccc1O,inactive
5,CCC[N+](=O)[O-],inactive
6,Cc1ccc([N+](=O)[O-])cc1C,inactive
7,C=CC(N)=O,inactive
8,C=CCO,inactive
9,CC1OC(C)OC(C)O1 (stereo not drawn),inactive
10,C[C@]12CC[C@H]3[C@@H](CC[C@@]45O[C@@H]4C(O)=C(C#N)C[C@]35C)[C@@H]1CC[C@@H]2O,inactive
11,O=S(=O)(c1ccc(Cl)cc1)c1cc(Cl)c(Cl)cc1Cl,inactive
12,Nc1ccc(Br)cc1,inactive
13,COc1ccc2c3c1O[C@H]1[C@@H](O)C=C[C@H]4[C@@H](C2)N(C)CC[C@@]341,inactive
14,CC(C)(C)OOC(C)(C)C,inactive
15,Cc1ccccc1O,inactive
16,c1ccc(OP(Oc2ccccc2)Oc2ccccc2)cc1,inactive

# Target: Bile acid receptor (Homo sapiens) (UniProt Q96RI1)
# Assay: qHTS assay to identify small molecule agonists of the farnesoid-X-receptor (FXR) signaling pathway (AID 743220; active = well fitted activation curve with a large enough effect in the signal ratio in the repeat runs, not every such curve was filed as active; the % refers to the signal ratio)
# Conditions: HEK293T FXR-UAS-bla, beta-lactamase FRET ratio, 16 h; series mostly up to 62.6 µM
# Outline: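 FXR-UAS-bla HEK 293T cells carrying a UAS-driven beta-lactamase reporter were plated for 5 h at 37C/5% CO2, then exposed to DMSO-dissolved Tox21 10K compounds for 16 h at 37C. A LiveBLAzer B/G FRET substrate was loaded for 2 h at room temperature before fluorescence reading.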
# Sequence of Bile acid receptor (Homo sapiens) (Q96RI1 whole entry, looked up): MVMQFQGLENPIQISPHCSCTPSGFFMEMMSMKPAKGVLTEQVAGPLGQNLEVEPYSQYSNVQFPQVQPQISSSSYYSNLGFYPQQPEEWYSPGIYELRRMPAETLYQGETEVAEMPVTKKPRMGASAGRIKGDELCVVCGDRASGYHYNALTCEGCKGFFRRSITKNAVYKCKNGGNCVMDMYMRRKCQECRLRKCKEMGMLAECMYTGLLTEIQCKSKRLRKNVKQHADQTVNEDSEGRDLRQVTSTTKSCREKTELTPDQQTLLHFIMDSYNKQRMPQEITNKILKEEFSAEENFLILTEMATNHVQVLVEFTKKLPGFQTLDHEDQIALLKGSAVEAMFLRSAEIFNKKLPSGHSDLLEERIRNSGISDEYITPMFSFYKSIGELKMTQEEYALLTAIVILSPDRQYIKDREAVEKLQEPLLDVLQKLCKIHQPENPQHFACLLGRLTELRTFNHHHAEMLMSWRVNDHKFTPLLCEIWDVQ
row,SMILES,outcome
1,COC(=O)c1ccccc1C(=O)OC,inactive
2,O=C1CCCN1,inactive
3,C1CC2OC2CC1C1CO1 (stereo not drawn),inactive
4,COC(=O)NC(=S)Nc1ccccc1NC(=S)NC(=O)OC,inactive
5,Cc1ccc(N)cc1N,inactive
6,[O-][Cl+2]([O-])O,inactive
7,O=NN1CCCC1,inactive
8,O=NN1CCCCCCC1,inactive
9,CCC[CH2][Sn]([Cl])([Cl])[Cl],inactive
10,c1ccc(-c2ccccc2)cc1,inactive
11,Cc1cc(Cl)ccc1O,inactive
12,CCC[N+](=O)[O-],inactive
13,Cc1ccc([N+](=O)[O-])cc1C,inactive
14,CC1OC(C)OC(C)O1 (stereo not drawn),inactive
15,O=S(=O)(c1ccc(Cl)cc1)c1cc(Cl)c(Cl)cc1Cl,inactive
16,Nc1ccc(Br)cc1,inactive
17,COc1ccc2c3c1O[C@H]1[C@@H](O)C=C[C@H]4[C@@H](C2)N(C)CC[C@@]341,inactive
18,CC(C)(C)OOC(C)(C)C,inactive

# Test system: not listed separately
# Assay: qHTS assay to identify small molecule antagonists of the farnesoid-X-receptor (FXR) signaling pathway - cell viability counter screen (AID 743221); note: nearly all actives have a fitted effect of over 50% in size
# Conditions: FXR-bla HEK293T viability, CellTiter-Glo luminescence, 16 h; series mostly up to 62.6 µM
# Outline: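 Cytotoxicity is taken from ATP luminescence (CellTiter-Glo, 30 min, room temperature) in FXR-bla HEK 293T cells previously incubated 16 h at 37 C with compound and chenodeoxycholic acid at 50 uM final.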
row,SMILES,outcome
1,COC(=O)c1ccccc1C(=O)OC,inactive
2,O=c1n(Cl)c(=O)n(Cl)c(=O)n1Cl,inactive
3,Oc1ccccc1Cl,inactive
4,O=C1CCCN1,inactive
5,Clc1ccc(Cl)cc1,inactive
6,O=c1[nH]c(=O)[nH]c(=O)[nH]1,inactive
7,CNC(=O)Oc1ccccc1OC(C)C,inactive
8,CC(=O)C=C(C)C,inactive
9,CCOC(=O)c1ccccc1C(=O)OCC,inactive
10,C1CC2OC2CC1C1CO1 (stereo not drawn),inactive
11,COC(=O)NC(=S)Nc1ccccc1NC(=S)NC(=O)OC,inactive
12,COC(=O)c1ccccc1N,inactive
13,Cc1ccc(N)cc1N,inactive
14,[O-][Cl+2]([O-])O,inactive
15,O=[N+]([O-])c1ccccc1,inactive
16,O=NN1CCCC1,inactive
17,O=NN1CCCCCCC1,inactive
18,CN(C)CCO,inactive

row,SMILES,outcome
1,CCC[CH2][Sn]([Cl])([Cl])[Cl],inactive
2,C#CCN(C)[C@H](C)Cc1ccccc1,inactive
3,CC(C)NC(=O)N1CC(=O)N(c2cc(Cl)cc(Cl)c2)C1=O,inactive
4,c1ccc(-c2ccccc2)cc1,inactive
5,Cc1cc(Cl)ccc1O,inactive
6,CCC[N+](=O)[O-],inactive
7,Cc1ccc([N+](=O)[O-])cc1C,inactive
8,C=CC(N)=O,inactive
9,C=CCO,inactive
10,CC1OC(C)OC(C)O1 (stereo not drawn),inactive
11,C[C@]12CC[C@H]3[C@@H](CC[C@@]45O[C@@H]4C(O)=C(C#N)C[C@]35C)[C@@H]1CC[C@@H]2O,inactive
12,O=S(=O)(c1ccc(Cl)cc1)c1cc(Cl)c(Cl)cc1Cl,inactive
13,Nc1ccc(Br)cc1,inactive
14,COc1ccc2c3c1O[C@H]1[C@@H](O)C=C[C@H]4[C@@H](C2)N(C)CC[C@@]341,inactive
15,O=[N+]([O-])c1ccc(Oc2ccc(Cl)cc2Cl)cc1,inactive
16,CC(C)(C)OOC(C)(C)C,inactive
17,Cc1ccccc1O,inactive
18,c1ccc(OP(Oc2ccccc2)Oc2ccccc2)cc1,inactive

# Target: Vitamin D3 receptor (Homo sapiens) (UniProt P11473)
# Assay: qHTS assay to identify small molecule agonists of the vitamin D receptor (VDR) signaling pathway (AID 743222; calls by dose curve)
# Conditions: HEK293T VDR-UAS-bla, beta-lactamase FRET ratio, 16 h; series mostly up to 63.5 µM
# Outline: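 Agonist mode, beta-lactamase reporter: fluorescence from LiveBLAzer B/G FRET substrate (2 h, room temperature) read after 16 h compound treatment at 37 C of VDR-bla cells, which were pre-incubated 4 h after seeding.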
# Sequence of Vitamin D3 receptor (Homo sapiens) (P11473 whole entry, looked up): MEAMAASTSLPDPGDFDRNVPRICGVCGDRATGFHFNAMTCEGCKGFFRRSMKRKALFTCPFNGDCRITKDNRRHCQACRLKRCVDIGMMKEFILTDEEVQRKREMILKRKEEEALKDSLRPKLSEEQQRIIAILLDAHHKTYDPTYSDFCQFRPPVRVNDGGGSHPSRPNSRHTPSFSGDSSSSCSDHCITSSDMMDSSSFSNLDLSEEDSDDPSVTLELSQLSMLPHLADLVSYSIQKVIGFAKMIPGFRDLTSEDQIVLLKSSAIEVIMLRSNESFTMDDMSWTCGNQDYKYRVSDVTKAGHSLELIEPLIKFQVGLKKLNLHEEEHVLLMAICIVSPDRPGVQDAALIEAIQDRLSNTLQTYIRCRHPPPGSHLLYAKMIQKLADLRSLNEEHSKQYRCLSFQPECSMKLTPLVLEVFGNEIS
row,SMILES,outcome
1,COC(=O)c1ccccc1C(=O)OC,inactive
2,O=c1n(Cl)c(=O)n(Cl)c(=O)n1Cl,inactive
3,Oc1ccccc1Cl,inactive
4,Clc1ccc(Cl)cc1,inactive
5,O=c1[nH]c(=O)[nH]c(=O)[nH]1,inactive
6,CNC(=O)Oc1ccccc1OC(C)C,inactive
7,CC(=O)C=C(C)C,inactive
8,CCOC(=O)c1ccccc1C(=O)OCC,inactive
9,C1CC2OC2CC1C1CO1 (stereo not drawn),inactive
10,COC(=O)NC(=S)Nc1ccccc1NC(=S)NC(=O)OC,inactive
11,COC(=O)c1ccccc1N,inactive
12,Cc1ccc(N)cc1N,inactive
13,[O-][Cl+2]([O-])O,inactive
14,O=NN1CCCC1,inactive
15,CN(C)CCO,inactive
16,C#CCN(C)[C@H](C)Cc1ccccc1,inactive
17,Cc1cc(Cl)ccc1O,inactive
18,CCC[N+](=O)[O-],inactive
19,Cc1ccc([N+](=O)[O-])cc1C,inactive
20,C=CC(N)=O,inactive
21,C[C@]12CC[C@H]3[C@@H](CC[C@@]45O[C@@H]4C(O)=C(C#N)C[C@]35C)[C@@H]1CC[C@@H]2O,inactive
22,O=S(=O)(c1ccc(Cl)cc1)c1cc(Cl)c(Cl)cc1Cl,inactive
23,COc1ccc2c3c1O[C@H]1[C@@H](O)C=C[C@H]4[C@@H](C2)N(C)CC[C@@]341,inactive
24,O=[N+]([O-])c1ccc(Oc2ccc(Cl)cc2Cl)cc1,inactive
25,Cc1ccccc1O,inactive
26,c1ccc(OP(Oc2ccccc2)Oc2ccccc2)cc1,inactive

# — PubChem BioAssay (Tox21)
